Screening data deposited in PubChem BioAssay by National Center for Advancing Translational Sciences (NCATS).
Most compounds without a hit are left out; they make up all but 17% or so of the library.
DT40 TDP1 no CPT – qHTS for Inhibitors of human tyrosyl-DNA phosphodiesterase 1 (TDP1): qHTS in cells in absence of CPT; AID 686978, 2013; hit rate 15% among 420,000; DT40 Tdp1-/- hTDP1 cells, no CPT, ATP luminescence, 48 h; Potency, µM (doses to about 46.2 µM), without a hit: at the top dose activity change, negative = growth inhibition, usual class: inhibitors; further: on the % scale 0 is the no-effect control and ±100 the full control effect; nearly all actives have a fitted effect of over 55% in size
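Camptothecin absent (DMSO only). Human TDP1-complemented DT40 knockout cells, 400 cells/well, 37 °C for minimum 48 hr; ATP measured via CellTiter-Glo, 30 min dark incubation, luminescence.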
DT40 TDP1 CPT – DT40-hTDP1 cell growth loss with CPT. AID 686979. chicken DT40 Tdp1-/-;hTDP1 cells + 20 nM CPT, ATP luminescence, 48 h. Potency, µM (doses to about 46.2 µM), inactives show top-dose activity change, negative = growth inhibition, hits mostly inhibitors. hit rate 12% among 420,000; further: on the % scale 0 is the no-effect control and ±100 the full control effect; nearly all actives have a fitted effect of over 55% in size
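Chicken DT40 Tdp1-/- cells stably complemented with human TDP1 were seeded at 400 cells/well in medium containing 20 nM camptothecin, exposed to pin-transferred compounds, and grown at 37 °C for at least 48 hr. Viability was read as ATP luminescence.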
HT1080NT lethal – kills 2HG-producing HT-1080-NT fibrosarcoma cells; hit rate 1.6% among 360,000; HT-1080-NT fibrosarcoma viability, CellTiter-Glo ATP luminescence, 48 h; Potency, µM (top dose mostly 46.1 µM), for the others: top-dose activity, negative = less viability, most hits filed as cytotoxic;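 further: NT is the 2HG producing partner of a matched IDH1 knockdown line; 0% = DMSO-treated cells and -100% = media-only wells without cells; nearly all actives have a fitted effect of over 55% in size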
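Viability by CellTiter-Glo luminescence after 48 h compound exposure at 37C of HT-1080-NT cells (750/well, RPMI, 5% FBS). % activity scaled between DMSO wells and medium-only wells, then curve-fitted and categorized by curve class.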
HT1080 IDH1KD tx – toxicity to HT-1080 IDH1 knockdown cells (counter line); HT-1080 IDH1 knockdown viability, ATP luminescence, 48 h; Potency, µM (titrated, usually from 46.1 µM), for inactives: at the highest dose activity, negative = toxicity, most hits filed as cytotoxic; hit rate 2% among 360,000;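 further: 0% = DMSO wells and -100% = cell-free medium wells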
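Viability of IDH1-knockdown HT-1080 fibrosarcoma cells was assessed by CellTiter-Glo after 48 h at 37 °C with titrated compound; concentration-effect curves were classified by fit quality and response size.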
HepG2 tox – HepG2 cytotoxicity, counter-screen for TGF-b inhibitors. HepG2 CAGA-GFP viability, ATP luminescence, 18 h. Potency, µM (doses to about 46.1 µM), inactives show at the highest dose activity change, negative = cytotoxicity, actives largely listed as cytotoxic. hit rate 0.76% among 410,000. AID 588856
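CellTiter-Glo luminescence gave cytotoxicity after 18 hours at 37 degrees C. The cells were HepG2 CAGA-GFP in 1% FBS DMEM, stimulated with 500 pg/mL TGF-beta after compound addition. %Activity was normalised to no-cell wells (complete cell-killing) and DMSO (no toxicity), and curves were fitted and classified.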
TGFb SMAD3 inh – inhibitors of TGF-b signaling; HepG2 CAGA-GFP TGF-b/SMAD3 reporter, GFP fluorescence, 18 h; TGF-beta stimulated, 500 pg/mL final; hit rate 1.2% among 410,000; Potency, µM (top dose mostly 46.1 µM), without a hit: at the highest dose activity, negative = inhibition, hits mostly inhibitors; further: on the % scale 0 is the no-effect control and ±100 the full control effect; nearly all actives have a fitted effect of over 65% in size
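Inhibition of TGF-beta-driven CAGA-GFP reporter expression in HEPG2 cells is measured by cellular GFP fluorescence after 18 h stimulation with 500 pg/mL recombinant TGF-beta in 1% FBS medium at 37 degrees C.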
Numbers without * were called inactive; ? = inconclusive; . = not tested or not shown; [ ] = another dose, or the depositor's remark. The call rests on the fitted dose curve; in most records, active means well fitted curve in the direction sought with a large enough effect; inconclusive means small, poorly fitted or top-dose-only effect, or another doubt; inactive means no such curve, though single readings can be large; an effect the other way counts as inactive or inconclusive. Potency means the concentration at half of the fitted maximal effect.

SMILES	DT40 TDP1 no CPT	DT40 TDP1 CPT	HT1080NT lethal	HT1080 IDH1KD tx	HepG2 tox	TGFb SMAD3 inh
Cc1[nH]c2ccccc2c1C(=O)CSc1ccc(Cl)cc1	?	23µM*	0%	-19%	0%	-24%
COc1cc(NCCC(=O)c2cccs2)c(OC)cc1Cl	4.6µM*	3.7µM*	-7%	-11%	-26%	?
CCc1cc(=O)oc2c3c(cc(OCC(=O)NCc4ccncc4)c12)OC(C)(C)CC3	21µM*	16µM*	-3%	-16%	-27%	-5%
CCN(CC)CC(C)CNC(=O)c1cc(-c2ccc(Br)s2)nc2ccccc12 (stereo not drawn)	9.2µM*	8.2µM*	.	.	-32%	?
Cc1ccc(S(=O)(=O)Nc2c(C)n(C)n(-c3ccccc3)c2=O)cc1C(=O)OC(C)C(=O)c1ccccc1 (stereo not drawn)	-22%	-34%	-1%	-3%	-7%	15%
CC1CC(C)CN(CCCNC(=O)C2CCN(c3nnc(-n4cccc4)s3)CC2)C1 (stereo not drawn)	20%	-11%	-1%	-1%	3%	-1%
CN(C)c1ccc(C=c2c3cc(O)ccc3n3c2cc(-c2ccccc2)[n+]3C)cc1	?	7.3µM*	-27%	?	-58%	11µM*
O=C(/C=C/C(=O)Oc1ccccc1C(=O)O)Oc1ccccc1C(=O)O	1%	-23%	.	.	.	.
Cc1ccc(NC(=O)c2ccc(OC(=O)COc3cccc(Cl)c3)cc2)cc1	?	?	-1%	6%	4%	4%
COC(=O)[C@]12CCCCC=C1N(CCc1ccc(OC)c(OC)c1)C(=O)[C@H](CC(=O)N1CCN(C(=O)C3CC3)CC1)C2	-26%	-24%	14%	12%	.	.
O=C(Cc1ccccc1)NC1CC(=O)N(c2ccc3c(c2)OCCO3)C1 (stereo not drawn)	5%	-4%	.	.	13%	-1%
Cc1ccccc1NC(=O)COC(=O)CN1C(=O)NC(C)(C)C1=O	2%	-7%	12%	14%	-17%	-5%
Cc1cccc(C)c1NC(=O)COC(=O)c1ccccc1Nc1ccccc1	9.2µM*	?	13%	9%	-2%	0%
CCOC(=O)C1CCN(C(=O)COC(=O)c2cccc(NS(=O)(=O)c3ccccc3)c2)CC1	?	?	-10%	-7%	1%	-11%
CCn1c(SCC(=O)Nc2cc(OC)ccc2OC)nc2c(c1=O)SCC2	26µM*	?	-8%	-19%	-5%	0%
c1ccc(-c2ccc(-c3cnc4n3CCCCC4)cc2)cc1	18µM*	?	?	?	-42%	?
O=C(Nc1nc(-c2ccc(Cl)cc2)cs1)c1cccnc1	18µM*	?	-9%	-2%	-9%	-16%
COc1cc2c(cc1OC)C(c1ccc(Br)cc1)NCC2 (stereo not drawn)	?	?	-2%	-8%	-26%	13%
COc1ccc2c(c1)C(=NNc1ccc(C(=O)O)cc1)c1cc(OC)ccc1-2	23µM*	?	-10%	-19%	-24%	26%
O=C(Nc1ccccc1)N1CC=C(c2ccc(F)cc2)CC1	13µM*	?	-8%	-6%	-22%	1%
O=C1OC2(CCCCC2)OC(=O)C1=CNc1ccc2c(c1)OCO2	-15%	-23%	-14%	11%	-24%	14%
O=C(N/N=C/C(Cl)=C/c1ccc([N+](=O)[O-])cc1)C(=O)Nc1ccc(C(=O)O)cc1	21µM*	15µM*	1%	7%	-3%	0%
Cc1ccc(-n2nc(C)c3c(C)c(CCC(=O)Nc4ccc(CN5CCCC5)cc4)c(C)nc32)cc1	12µM*	?	-9%	15µM*	1%	?
CN(C(=O)c1cc(-c2ccc3c(c2)OCO3)on1)c1ccccc1	3%	12%	-23%	-16%	-6%	3%
